A selection: hits, their analogues and other compounds. The true share with any hit is near 2.4%.
M1 PAM: human CHRM1 positive allosteric modulation; P11229; CHO-K1 hM1, Fluo-8 calcium fluorescence, ACh EC20; 0% = ACh EC20, 100% = maximal ACh; activation, % at 3 µM; 360,000 compounds, 0.088% hits; AID 588819; in the data active = activation above about 19%, passing the limit was not always enough
Target sequence (P11229 whole entry, looked up): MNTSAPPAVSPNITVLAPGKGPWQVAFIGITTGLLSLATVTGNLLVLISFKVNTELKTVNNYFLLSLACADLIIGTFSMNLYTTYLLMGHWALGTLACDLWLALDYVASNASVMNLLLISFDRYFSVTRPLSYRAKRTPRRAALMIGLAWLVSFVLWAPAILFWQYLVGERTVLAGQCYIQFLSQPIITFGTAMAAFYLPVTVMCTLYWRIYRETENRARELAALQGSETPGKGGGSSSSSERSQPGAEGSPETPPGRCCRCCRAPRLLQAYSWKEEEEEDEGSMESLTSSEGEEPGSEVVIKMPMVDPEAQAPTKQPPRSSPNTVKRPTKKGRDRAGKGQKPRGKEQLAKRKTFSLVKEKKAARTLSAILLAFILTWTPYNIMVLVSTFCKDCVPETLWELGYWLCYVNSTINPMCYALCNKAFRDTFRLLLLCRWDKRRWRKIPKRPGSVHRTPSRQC
CHO-K1 Ca ag: counter-screen for M1 agonists: effect in parental CHO-K1 cells; Fluo-8 calcium fluorescence; scaled to maximal ATP response, vehicle zero; activation, % at 3 µM; 360,000 compounds, 0.48% hits; AID 602248; in the data active = activation above about 15%;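 note: untransfected CHO-K1 host cells lacking M1 receptor as counterscreen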
CHO-K1 Ca antag: M1 antagonist counterscreen hit in parental CHO-K1 cells; ATP-induced calcium, Fluo-8 fluorescence; inhibition, % at 3 µM; 360,000 compounds, 0.6% hits; AID 602250;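 active = inhibition above a per-plate cutoff, the plate's mean sample inhibition plus 3 SD, cut at about 24% in these data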
CHRM1 antagonist: antagonists of human M1 muscarinic receptor; P11229; CHO-K1 hM1, Fluo-8 calcium fluorescence, ACh EC80 antagonist; inhibition, % at 3 µM; 360,000 compounds, 1.3% hits; AID 588852;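 active = percent inhibition above its own plate's cutoff, namely the mean of that plate's compound wells plus 3 SD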;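 note: peak over basal fluorescence ratio during 140 s after agonist addition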
CHO-K1 Ca PAM: counter-screen for M1 PAMs: effect in parental CHO-K1 cells | ATP EC20, Fluo-8 calcium fluorescence; 0% at ATP EC20, 100% at ATP max | activation, % at 3 µM | 360,000 compounds, 0.02% hits | AID 602247;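 active = activation above the run cutoff, the mean activation of all test compounds plus 3 SD, cut at about 40% in these data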;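 note: peak over basal fluorescence ratio in a 140 s read after ATP addition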
CHRM1 agonist: activates human CHRM1 receptor; P11229; CHO-K1 hM1, Fluo-8 calcium fluorescence, agonist mode; 0% DMSO, 100% acetylcholine EC100; 360,000 compounds, 0.33% hits; AID 588814; activation, % at 3 µM;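 active = activation above the run's mean compound activation plus 3 SD, cut at about 16% in these data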;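 note: peak over basal fluorescence ratio within a 140 s kinetic read after compound addition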
Of the large screens only hits and unclear results are named; the others gave an inactive call.

Cc1cc(C(=O)CCl)c(C)n1CCc1ccc(Cl)cc1	CHRM1 antagonist 33.1
Cn1c(=O)[nH]c(=O)c2c1nc(N1CCN(Cc3ccccc3)CC1)n2CCSc1ncccn1	CHRM1 antagonist 33.0
Cc1cc(N2CCCC2=O)cc(C)c1S(=O)(=O)NCCOc1ccc(C(C)(C)C)cc1	CHO-K1 Ca antag 27, CHRM1 antagonist 39
CCCCC1(C(=O)OCC)CC(CSC(=N)N)OC1=O (stereo not given)	CHO-K1 Ca ag 19.0
COc1ccc(Br)c(C(=O)NCC2CCCCC2)c1	none
COc1ccc2c(c1)C(C)(Cc1ccc(C(=O)c3ccccc3)cc1)C(=O)N2 (stereo not given)	none
CCOC(=O)c1sc(N2C(=O)C(O)=C(C(=O)c3ccco3)C2c2ccc([N+](=O)[O-])cc2)nc1C (stereo not given)	none
CN(C)c1nc(C=C(C#N)C#N)c(Cl)n1-c1ccc(F)cc1	none
COCCNC(=O)C(=O)NNC(=O)CCc1ccccc1	none
CN(C)C1=NCCN1CCc1ccc(F)cc1	none
c1ccc(Oc2ccc(-c3ccn[nH]3)cc2)cc1	none
O=[N+]([O-])c1ccc(Sc2ccccn2)nc1	none
COc1ccc(-c2c[n+]3c4n2CCCCC4=C(c2ccc(Br)cc2)C3)cc1	CHRM1 antagonist 35
Cn1c(=O)c(=O)n(C)c2cc(S(=O)(=O)N3CCC(Cc4ccccc4)CC3)ccc21	none
Cc1c(NC(=O)c2ccc(N(C)S(=O)(=O)c3ccccc3)cc2)c(=O)n(-c2ccccc2)n1C	none
COc1ccc2[nH]c3c(NCCC4=CCCCC4)ncnc3c2c1	CHO-K1 Ca ag 15
C=CCNC(=O)c1c(Br)cnn1-c1ccc(C)cc1	none
ClC(Cl)(Cl)C1=NCc2nnn(Cc3ccccc3)c2N1	none
CC(Sc1ccc(Cl)cc1)C(=O)N(C)CC(=O)Nc1ccc(N2CCOCC2)cc1 (stereo not given)	CHRM1 antagonist 18.4
Cc1ccc(NC2CCCN(C(=O)CCN3CCCCO3)C2)cc1C (stereo not given)	none
CN1CCN(CC/C=C2/c3ccccc3Sc3ccc(S(=O)(=O)N(C)C)cc32)CC1	none
O=C(COC(=O)[C@H](Cc1ccccc1)NC(=O)c1ccco1)NCc1ccccc1	none
CC[n+]1c(-c2ccccc2)csc1Nc1c(C)n(C)n(-c2ccccc2)c1=O	CHRM1 antagonist 51
CNC(=O)CN(c1ccc2c(c1)OCCO2)S(C)(=O)=O	none
CN1CCN(c2ccc(Cl)cc2NC(=O)CCN2C(=O)c3ccccc3C2=O)CC1	none
Cc1ccc(NC(=O)CCN2CCC(C(N)=O)CC2)cc1	none
O=C(NCCc1ccccc1)C1Cc2c(-c3ccc(Cl)cc3)ccnc2O1 (stereo not given)	none
CCOC(=O)c1ccc(N2CCN(c3cc(C)ccc3C)CC2)c(N)c1	none
COc1ccc(Cc2nnc(NC(=O)Nc3ccc(C)cc3)s2)cc1OC	none
COCCC(=O)N1CCC(Oc2ccc(C(=O)NCc3cccc(C)n3)cc2)CC1	none
Cc1ccc(OCCOC(=O)c2cc(S(=O)(=O)N3CCCCC3)ccc2N2CCOCC2)cc1	CHRM1 antagonist 28
CCC1Sc2ccc(S(=O)(=O)Nc3ccc(OC)cc3)cc2NC1=O (stereo not given)	CHO-K1 Ca ag 18
CC(Oc1cccc(Cl)c1)C(=O)Nc1ccc(S(=O)(=O)N(C)C2CCN(C)CC2)cc1 (stereo not given)	none
COc1ccc(C(C(=O)OC(C)CN(C)C)c2ccccc2)cc1 (stereo not given)	CHRM1 antagonist 32
CC(C)C[C@H](NC(=O)c1[nH]cnc1C(=O)Nc1ccc(CNC(=O)OC(C)(C)C)cc1)C(=O)OC(C)(C)C	CHO-K1 Ca PAM 47.7
CC(=O)OCc1ccc(C2=CC(=O)CC(C)(C)C2=O)cc1	CHO-K1 Ca antag 23.8
CC(NC(=O)c1ccncc1)C(c1cccs1)N1CCOCC1 (stereo not given)	none
C/C(=C/c1ccccc1)C(=O)N1CCN(c2ccc(F)cc2)CC1	CHO-K1 Ca ag 16
Cc1ccc(C(C(=O)NC2CCCCC2)N2CCCC2)cc1 (stereo not given)	none
O=C1NC[C@@H](CCCCN2C[C@H](Cc3ccccc3)N(CC3CCCCC3)C(=O)C2=O)N(CC2CCCCC2)C1=O	CHO-K1 Ca ag 35.3 (no result: M1 PAM, CHRM1 antagonist, CHRM1 agonist)
CN(C)c1ccc(CN(C(=O)COc2ccccc2)C2CCS(=O)(=O)C2)cc1 (stereo not given)	CHO-K1 Ca antag 27
COc1ccc(Cl)cc1S(=O)(=O)n1nnc2ccccc21	CHO-K1 Ca antag 28.0
CCC[C@@H](CN1CCC[C@H]1CN1C(N)=NC[C@H]1CC(C)C)N1C[C@@H]([C@H](C)CC)N(CCCC2CCCC2)C1=N	CHRM1 antagonist 59
COc1ccc(-c2cc(C(=O)NCC(c3ccco3)N(C)C)c3ccccc3n2)cc1OC (stereo not given)	none
CN(C)C(=O)CSc1nnc(-c2cc(-c3cccs3)nc3ccccc23)o1	CHO-K1 Ca antag 27
Cc1ccc(CC(NC(=O)c2ccccc2)C(=O)NC(Cc2ccccc2)C(=O)O)cc1 (stereo not given)	none
COc1ccc(C(=O)NC2CCN(Cc3c(F)cccc3Cl)CC2)cc1OC	none
O=C1c2ccc(Oc3ccc([N+](=O)[O-])cc3)cc2C(=O)N1CCO	CHO-K1 Ca ag 16.7
Cc1oc(-c2ccc(Cl)cc2)nc1CN1CCCC(C(=O)NC2CC2)C1 (stereo not given)	none
Cc1ccc(S(=O)(=O)CC2CSc3nc4ccccc4n32)cc1 (stereo not given)	CHO-K1 Ca antag 28
S=C(NCCCc1ccccc1)Nc1ccccc1Cl	CHO-K1 Ca ag 15
O=c1ccnc(SCc2ccccc2Cl)[nH]1	CHO-K1 Ca antag 28
CCOc1ccc(NC(=O)C2CC(=O)N(c3ccccc3F)C2)cc1 (stereo not given)	none
NC(=O)c1ccc(NC(=O)COc2coc(CN3CCc4ccccc4C3)cc2=O)cc1	CHO-K1 Ca ag 16
Cc1c(NC(=O)COC(=O)c2c3c(nc4ccccc24)CCCC3)c(=O)n(-c2ccccc2)n1C	none
Cc1c(NC(=O)c2cccc(S(=O)(=O)N(C)c3ccccc3)c2)c(=O)n(-c2ccccc2)n1C	CHRM1 antagonist 38

Compound activity from PubChem.
